Over roughly 8,300 sequences, “log2 fold change of degron read counts, EGFP-low vs EGFP+ sorted cells (limma voom), compound-induced degradation” has its median near -1.1; the highest 2% begin near 3.2. The sample holds the highest values, similar sequences and a random draw of the others, so the mix is not that of the screen.
Biological target: T1, CRBN, Q96SW2
T1 chain: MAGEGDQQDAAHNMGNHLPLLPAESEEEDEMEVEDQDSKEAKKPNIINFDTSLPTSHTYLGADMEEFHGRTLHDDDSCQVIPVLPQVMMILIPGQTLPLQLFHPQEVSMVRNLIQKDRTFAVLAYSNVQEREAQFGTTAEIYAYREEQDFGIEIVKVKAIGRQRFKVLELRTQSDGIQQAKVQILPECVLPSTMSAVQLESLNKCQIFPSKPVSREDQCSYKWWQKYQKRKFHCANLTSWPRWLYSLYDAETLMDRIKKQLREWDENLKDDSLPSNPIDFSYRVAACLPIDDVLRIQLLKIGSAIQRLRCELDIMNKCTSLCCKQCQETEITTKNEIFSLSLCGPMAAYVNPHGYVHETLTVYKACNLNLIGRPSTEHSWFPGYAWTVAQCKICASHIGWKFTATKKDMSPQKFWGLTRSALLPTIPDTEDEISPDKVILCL
Assay: log2 fold change of degron read counts, EGFP-low vs EGFP+ sorted cells (limma voom), compound-induced degradation; higher = more compound-induced degradation of the degron-EGFP fusion; degrons are variants of IKZF1/3 zinc finger 2; compound dose not given here
Conditions: Jurkat, 18 h

[1] = compound: compound 19 (5-tert-butyl-thalidomide)
[2] = compound: compound 22 (5-morpholino-thalidomide)
[3] = compound: compound 33 (diphenyl IMiD analogue)
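Further: pooled lentiviral library of zinc finger degron-EGFP fusions in mCherry-positive Jurkat cells, FACS-sorted after compound exposure, with degron abundance counted by next-generation sequencing.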

| Sequence | log2 fold change of degron read counts [1] | log2 fold change of degron read counts [2] | log2 fold change of degron read counts [3] | log2 fold change of degron read counts (compound: thalidomide) |
| --- | --- | --- | --- | --- |
| FMCDVCGATFTQKGNLLRHIKL [46F_47M_49D_50V_52G_53A_54T_55F_67L_, Q9UKT9] | -2.12 | -2.03 | 0.562 | -1.29 |
| FICPICGALFTQKGNLLRHIKL [46F_47I_49P_50I_52G_53A_54L_55F_67L_, Q9UKT9] | -1.19 | 0.987 | 1.39 | 1.34 |
| LYCPICGFGCTQKGNLLRHIKL [46L_47Y_49P_50I_52G_53F_54G_55C_67L_, Q9UKT9] | 3.31 | 2.96 | 2.48 | 1.46 |
| LQCPICGFACTQKGNLLRHIKL [46L_47Q_49P_50I_52G_53F_54A_55C_67L_, Q9UKT9] | 2.66 | 2.96 | 2.47 | 3.55 |
| LMCPICGFACTQKGNLLRHIKL [46L_47M_49P_50I_52G_53F_54A_55C_67L_, Q9UKT9] | 1.55 | 2.48 | 2.86 | 2.97 |
| LRCPICGFGCTQKGNLLRHIKL [46L_47R_49P_50I_52G_53F_54G_55C_67L_, Q9UKT9] | 2.74 | 2.14 | 2.33 | 2.47 |
| LICPICGFACTQKGNLLRHIKL [46L_47I_49P_50I_52G_53F_54A_55C_67L_, Q9UKT9] | 0.747 | 2.69 | 1.82 | 2.87 |
| LWCPICGFACTQKGNLLRHIKL [46L_47W_49P_50I_52G_53F_54A_55C_67L_, Q9UKT9] | 2.95 | 3.32 | 2.72 | 1.84 |
| LFCPICGFGCTQKGNLLRHIKL [46L_47F_49P_50I_52G_53F_54G_55C_67L_, Q9UKT9] | 3.06 | 2.74 | 2.03 | 1.48 |
| LLCPICGFACTQKGNLLRHIKL [46L_47L_49P_50I_52G_53F_54A_55C_67L_, Q9UKT9] | 0.701 | 0.253 | 1.48 | 1.92 |
| LGCPICGFACTQKGNLLRHIKL [46L_47G_49P_50I_52G_53F_54A_55C_67L_, Q9UKT9] | 3.1 | 2.1 | 1.7 | 1.09 |
| FHCEICGRHFTQKGNLLRHIKL [46F_47H_49E_50I_52G_53R_54H_55F_67L_, Q9UKT9] | -0.861 | -2.23 | -1.35 | -1.95 |
| FVCNQCGACFTQKGNLLRHIKL [46F_47V_49N_50Q_52G_53A_54C_55F_67L_, Q9UKT9] | -2.19 | -2.11 | -0.29 | -1.14 |
| LNCPICGFECTQKGNLLRHIKL [46L_47N_49P_50I_52G_53F_54E_55C_67L_, Q9UKT9] | 1.07 | -0.0323 | 0.322 | 1 |
| FWCEQCGARFTQKGNLLRHIKL [46F_47W_49E_50Q_52G_53A_54R_55F_67L_, Q9UKT9] | 1.69 | 3.12 | 0.0332 | -0.593 |
| FMCPICGRPFTQKGNLLRHIKL [46F_47M_49P_50I_52G_53R_54P_55F_67L_, Q9UKT9] | 0.216 | 0.55 | 1.39 | 0.856 |
| FSCEICGREFTQKGNLLRHIKL [46F_47S_49E_50I_52G_53R_54E_55F_67L_, Q9UKT9] | -2.51 | -2.86 | -1.9 | -2.01 |
| FACDQCGASFTQKGNLLRHIKL [46F_47A_49D_50Q_52G_53A_54S_55F_67L_, Q9UKT9] | -0.53 | -1.83 | -2.25 | -3.41 |
| FNCEVCGATFTQKGNLLRHIKL [46F_47N_49E_50V_52G_53A_54T_55F_67L_, Q9UKT9] | 1.35 | 0.0506 | 0.168 | -0.31 |
| FCCEVCGATFTQKGNLLRHIKL [46F_47C_49E_50V_52G_53A_54T_55F_67L_, Q9UKT9] | 1.77 | 2.12 | 2.55 | 2.46 |
| FWCEVCGATFTQKGNLLRHIKL [46F_47W_49E_50V_52G_53A_54T_55F_67L_, Q9UKT9] | 2.75 | 3.75 | 1.87 | 0.335 |
| FACEVCGATFTQKGNLLRHIKL [46F_47A_49E_50V_52G_53A_54T_55F_67L_, Q9UKT9] | 3.32 | 2.03 | 0.449 | -0.11 |
| FRCEVCGATFTQKGNLLRHIKL [46F_47R_49E_50V_52G_53A_54T_55F_67L_, Q9UKT9] | -0.885 | -1.05 | 1.42 | 1.06 |
| FSCEVCGATFTQKGNLLRHIKL [46F_47S_49E_50V_52G_53A_54T_55F_67L_, Q9UKT9] | 2.73 | 2.4 | 1.63 | 1.3 |
| FGCEVCGATFTQKGNLLRHIKL [46F_47G_49E_50V_52G_53A_54T_55F_67L_, Q9UKT9] | 3.09 | 2.54 | 0.976 | 0.784 |
| FQCEVCGATFTQKGNLLRHIKL [46F_47Q_49E_50V_52G_53A_54T_55F_67L_, Q9UKT9] | 0.152 | 2.64 | 2.01 | 3.74 |
| FDCEVCGATFTQKGNLLRHIKL [46F_47D_49E_50V_52G_53A_54T_55F_67L_, Q9UKT9] | 0.941 | -0.571 | -0.022 | 0.317 |
| FMCEVCGATFTQKGNLLRHIKL [46F_47M_49E_50V_52G_53A_54T_55F_67L_, Q9UKT9] | -1.56 | -0.319 | 2.09 | 0.937 |
| FKCEVCGATFTQKGNLLRHIKL [46F_47K_49E_50V_52G_53A_54T_55F_67L_, Q9UKT9] | -1.63 | -3.47 | -2.68 | -1.11 |
| FYCEVCGATFTQKGNLLRHIKL [46F_47Y_49E_50V_52G_53A_54T_55F_67L_, Q9UKT9] | 3.1 | 4.14 | 2.47 | 1.12 |

Reference: the supplement of paper PMC12645437, “Orthogonal IMiD-Degron Pairs Induce Selective Protein Degradation in Cells” (ACS Chemical Biology, 2025)
